# Measurements published in the supplement of paper PMC12282887.
# ± gives the standard deviation of the averaged measurements.
# System: E. coli BW25113 marRABp lux reporter
# Assay: promoter activity interaction Z-score (Lux/OD deviation from empty-vector control); higher = stronger promoter induction by the compound
# Description: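 E. coli BW25113 (wild type or ΔmarA/ΔsoxS/Δrob) carrying pTU175 luxCDABE promoter reporters was grown in LB in 384-well plates at 37°C with each of 94 compounds at 4 two-fold concentrations, in biological duplicates. Luminescence and OD600 were read every 30 min for 12 h and integrated as AUC over 8 h (0-8 h WT, 1-9 h mutants). Lux AUC was divided by OD AUC; the interaction score is the residual of a Huber robust fit of each promoter against the empty-vector control, then Z-transformed per promoter.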
Compound,"promoter activity interaction Z-score (0.28 µg/ml, genetic background: wild type)","promoter activity interaction Z-score (0.28 µg/ml, genetic background: ΔmarA)","promoter activity interaction Z-score (0.28 µg/ml, genetic background: Δrob)","promoter activity interaction Z-score (0.28 µg/ml, genetic background: ΔsoxS)","promoter activity interaction Z-score (0.56 µg/ml, genetic background: wild type)","promoter activity interaction Z-score (0.56 µg/ml, genetic background: ΔmarA)","promoter activity interaction Z-score (0.56 µg/ml, genetic background: Δrob)","promoter activity interaction Z-score (0.56 µg/ml, genetic background: ΔsoxS)","promoter activity interaction Z-score (1.1 µg/ml, genetic background: wild type)","promoter activity interaction Z-score (1.1 µg/ml, genetic background: ΔmarA)","promoter activity interaction Z-score (1.1 µg/ml, genetic background: Δrob)","promoter activity interaction Z-score (1.1 µg/ml, genetic background: ΔsoxS)","promoter activity interaction Z-score (40.6 µg/ml, genetic background: wild type)","promoter activity interaction Z-score (40.6 µg/ml, genetic background: ΔmarA)","promoter activity interaction Z-score (40.6 µg/ml, genetic background: Δrob)","promoter activity interaction Z-score (40.6 µg/ml, genetic background: ΔsoxS)","promoter activity interaction Z-score (81.1 µg/ml, genetic background: wild type)","promoter activity interaction Z-score (81.1 µg/ml, genetic background: ΔmarA)","promoter activity interaction Z-score (81.1 µg/ml, genetic background: Δrob)","promoter activity interaction Z-score (81.1 µg/ml, genetic background: ΔsoxS)","promoter activity interaction Z-score (162.2 µg/ml, genetic background: wild type)","promoter activity interaction Z-score (162.2 µg/ml, genetic background: ΔmarA)","promoter activity interaction Z-score (162.2 µg/ml, genetic background: Δrob)","promoter activity interaction Z-score (162.2 µg/ml, genetic background: ΔsoxS)","promoter activity interaction Z-score (324.4 µg/ml, genetic background: wild type)","promoter activity interaction Z-score (324.4 µg/ml, genetic background: ΔmarA)","promoter activity interaction Z-score (324.4 µg/ml, genetic background: Δrob)","promoter activity interaction Z-score (324.4 µg/ml, genetic background: ΔsoxS)"
CC[C@H]1OC(=O)[C@H](C)[C@@H](O[C@H]2C[C@@](C)(OC)[C@@H](O)[C@H](C)O2)[C@H](C)[C@@H](O[C@@H]2O[C@H](C)C[C@H](N(C)C)[C@H]2O)[C@](C)(O)C[C@@H](C)CN(C)[C@H](C)[C@@H](O)[C@]1(C)O [Azithromycin],0.645 ± 0.36,0.703 ± 1.2,0.528 ± 0.82,0.0278 ± 0.18,1.8 ± 0.42,1.75 ± 0.93,1.66 ± 0.88,3.09 ± 1.8,4.3 ± 0.46,4.49 ± 2,2.983 ± 0.0035,4.44 ± 2.6,,,,,,,,,,,,,,,,
C=C[C@H]1CN2CC[C@H]1C[C@H]2[C@H](O)c1ccnc2ccc(OC)cc12 [Quinine],,,,,,,,,,,,,0.0904 ± 0.38,-0.307 ± 0.24,-0.00554 ± 0.082,-0.106 ± 0.073,-0.119 ± 0.029,0.197 ± 0.19,-0.0844 ± 0.1,0.0817 ± 0.18,-0.16 ± 0.05,0.254 ± 0.062,-0.151 ± 0.3,-0.0309 ± 0.098,1.1 ± 0.12,1.18 ± 0.12,-0.164 ± 0.17,0.579 ± 0.51
